# JNK3 inh – JNK3 kinase activity inhibitors, primary screen, biochemical, human, purified enzyme; Mitogen-activated protein kinase 10 (Homo sapiens), P53779; HTS; inhibition, % at 8 µM; 60,000 compounds, 0.61% hits; AID 746, 2007; in the data active = inhibition above about 17%;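 note: 0% = DMSO and 100% = reference inhibitor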
# IL1B NFkB pot – enhancers of NFkB p65 translocation in HUVEC – imaging, IL-1B stimulus, high-content imaging, primary screen. activation, % at 2 µM. HUVEC IL-1B NFkB p65 nuclear translocation imaging. 94,000 compounds, 0.3% hits;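 active = activation above 40%, about the mean plus 3 SD, also judged a hit on visual image review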;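 note: percent activation is computed from the nuclear over cytoplasmic p65 intensity ratio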
# FAK inh – FAK kinase inhibitors, primary screen, biochemical; Focal adhesion kinase 1 (Homo sapiens), Q05397; biochemical FAK kinase activity assay; inhibition, %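 (tested at 7 µM)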; 97,000 compounds, 0.84% hits; AID 727, 2007;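 note: 0% = DMSO and 100% = reference compound high control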
# Pyk2 oligo antag – antagonists of Pyk2 self-association, primary screen, Q293 cells, FERM NanoBiT luminescence, HTS; Protein-tyrosine kinase 2-beta (Homo sapiens), Q14289; hits give low values; z-score (the deposit names both 25 µM and 10 µM); 99,000 compounds, 0.83% hits; AID 1347419, 2020;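 active = Z-score of -3 or lower, scaled per plate to the spread of control and sample wells; inactive = z-score above -3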;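 note: negative z-score means lost luminescence so less FERM oligomerization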
# Target sequence (Q14289 whole entry, looked up): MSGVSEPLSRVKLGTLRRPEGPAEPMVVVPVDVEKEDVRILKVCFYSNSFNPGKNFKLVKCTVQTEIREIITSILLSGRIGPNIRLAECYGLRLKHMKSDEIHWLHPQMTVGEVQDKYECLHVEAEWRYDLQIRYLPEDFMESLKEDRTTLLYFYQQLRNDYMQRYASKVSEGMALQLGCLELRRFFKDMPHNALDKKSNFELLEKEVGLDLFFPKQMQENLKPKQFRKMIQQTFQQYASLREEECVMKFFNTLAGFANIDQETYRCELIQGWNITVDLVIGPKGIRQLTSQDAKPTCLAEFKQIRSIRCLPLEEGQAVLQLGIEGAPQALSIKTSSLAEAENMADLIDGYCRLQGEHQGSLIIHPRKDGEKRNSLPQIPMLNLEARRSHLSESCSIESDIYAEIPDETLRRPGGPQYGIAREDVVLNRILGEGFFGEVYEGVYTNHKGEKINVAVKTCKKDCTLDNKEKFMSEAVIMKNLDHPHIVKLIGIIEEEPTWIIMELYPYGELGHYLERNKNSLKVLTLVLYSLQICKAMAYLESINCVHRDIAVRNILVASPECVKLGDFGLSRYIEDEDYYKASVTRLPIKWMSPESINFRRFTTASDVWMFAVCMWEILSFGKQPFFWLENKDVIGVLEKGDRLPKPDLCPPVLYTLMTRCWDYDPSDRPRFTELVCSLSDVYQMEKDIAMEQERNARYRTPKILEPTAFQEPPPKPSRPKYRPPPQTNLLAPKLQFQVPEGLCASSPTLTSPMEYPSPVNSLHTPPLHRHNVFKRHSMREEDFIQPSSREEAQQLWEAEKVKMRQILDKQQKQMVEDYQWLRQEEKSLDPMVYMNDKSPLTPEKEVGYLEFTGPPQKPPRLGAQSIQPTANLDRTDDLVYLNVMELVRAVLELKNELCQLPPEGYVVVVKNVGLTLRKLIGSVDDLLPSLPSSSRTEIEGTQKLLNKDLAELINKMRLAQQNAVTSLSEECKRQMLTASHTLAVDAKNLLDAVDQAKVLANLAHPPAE
# NFkB transloc inh – inhibitors of IL-1B driven NFkB p65 nuclear import, primary screen, imaging, HUVEC, IL-1B stimulus, high-content imaging. HUVEC IL-1B NFkB p65 nuclear translocation imaging. inhibition, % at 2 µM. 94,000 compounds, 0.43% hits;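 active = inhibition above about 30% together with a positive call from visual inspection of the well image, limit read from the data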;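 note: nuclear over cytoplasmic p65 intensity ratio measured by imaging; 0% = IL-1B stimulated DMSO wells and 100% = unstimulated DMSO wells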
# HUVEC tox IL1B – cytotoxicity in IL-1B stimulated HUVEC, primary screen, cytotoxicity control for IL-1B NFkB translocation project, imaging, Hoechst nuclear count, IL-1B stimulus; HUVEC cell count loss; AID 845, 2007; cell count reduction, % at 2 µM; 94,000 compounds, 0.41% hits;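 active = cell count reduction more than 3 SD above the screen-wide mean, cut at about 70% in these data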;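 note: normalized per plate to untreated control cells as the no-loss baseline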
# FAK inh confirm – FAK kinase inhibitors, retest, confirmation, biochemical; 750 compounds, 28% hits; FAK kinase biochemical inhibition assay; shares compounds with FAK inh; inhibition, % at 7 µM
# * = called active by the depositor; · = no result given. Most compounds without a hit are left out; they make up all but 2.4% or so of the library. Cut-off read from the data, not from the text of the source, unless noted: active = inhibition above about 19%; inactive = the rest.
SMILES,JNK3 inh,IL1B NFkB pot,FAK inh,Pyk2 oligo antag,NFkB transloc inh,HUVEC tox IL1B,FAK inh confirm
O=C(NCCO)c1ccc2[nH]c3c(c2c1)CCCC3,0.4,1.5,-3.7,0.44,-1.5,-33.3,·
O=C(c1ccc(S(=O)(=O)Nc2ccc(F)cc2)cc1)N1CCN(C(=O)c2ccco2)CC1,·,3.5,27.4*,0.5,-3.5,-31.5,-1.0
Cc1cc(C)c(NC(=O)CSc2ccc3nnc(CCNC(=O)c4ccccc4)n3n2)c(C)c1,·,·,·,-0.22,·,·,·
CCc1nnc(NC(=O)CN2CCN(C3CCCCC3)CC2)s1,·,-10.9,-1.8,1.32,10.9,-18.1,·
COc1ccc(NC(=O)c2ccccc2O)c(OC)c1,·,7.4,-0.2,-0.6,-7.4,-1.6,·
CCc1nc(Sc2nc(C)cc(C)n2)c2oc3ccccc3c2n1,2.0,6.1,22.4*,-1.04,-6.1,-31.3,5.4
COc1cccc(-c2nc(-c3ccccn3)no2)c1,·,-0.2,98.3*,·,0.2,-5.4,-2.1
O=C(N1CCN(c2ccccn2)CC1)N1c2ccccc2Sc2ccccc21,-5.7,38.3,-3.9,-1.29,-38.3,6.6,·
COc1ccc([N+](=O)[O-])cc1NC(=S)Nc1ccccc1,·,3.3,1.6,1.19,-3.3,-18.0,·
COc1cc(OC)cc(-c2nnc(Nc3nc4c(F)cccc4s3)o2)c1,9.0,11.0,36.0*,-0.5,-11.0,11.6,10.1
Cc1cc(NC(=O)Cc2cccs2)no1,-4.1,19.9,40.0*,1.12,-19.9,-24.6,27.9*
c1ccc(Cn2ncc3c(NCc4ccco4)ncnc32)cc1,-0.2,·,·,0.24,·,·,·
CCOC(=O)c1ccc(NC2=CC(=O)C(=O)c3ccccc32)cc1,·,3.0,35.7*,-4.33*,-3.0,2.2,34.7*
COCCOC(=O)C1=C(C)NC2=C(C(=O)CC(c3cccs3)C2)C1c1ccsc1 (centres undefined),0.7,10.9,23.0*,-2.04,-10.9,-14.6,19.0*
CN(C)CC(C)(C)CNS(=O)(=O)c1cccc(Cl)c1Cl,·,33.6,1.0,0.89,-33.6,-14.0,·
Oc1ccc(N=Cc2ccc(O)c(O)c2)cc1,3.2,-7.2,22.5*,0.78,7.2,-14.4,2.0
Cc1ccc(C(=O)n2cnnc2N)cc1,·,6.1,-7.9,0.57,-6.1,-20.8,·
CCOC(=O)n1c(=O)oc2cc(S(=O)(=O)N3CCOCC3)ccc21,-4.0,-3.1,3.0,0.87,3.1,1.8,·
CSc1nc(N(C)CCO)c2sc3nc(-c4ccco4)c4c(c3c2n1)CCC4,·,-4.2,35.8*,0.6,4.2,-0.3,-0.7
O=C(Nc1ccc2c(c1)CCC2)c1cc(S(=O)(=O)N2CCN(c3ccccc3)CC2)ccc1Cl,·,5.7,-0.4,0.82,-5.7,10.6,·
O=c1oc2c3c4c(cc2s1)CCCN4CCC3,·,20.1,20.1*,0.2,-20.1,-8.3,6.0
Cc1ccc(Cl)cc1NC1=C/C(=N\S(=O)(=O)c2cccs2)c2ccccc2C1=O,·,41.0*,31.8*,-4.44*,-41.0,2.6,22.9*
Cc1ccc(CSc2nc3c(c(N(C)C)n2)CCCC3)cc1,·,11.4,3.0,0.28,-11.4,-43.1,·
COc1cc(C2Nc3ccc4ncccc4c3C3=C2C(=O)CC(C)(C)C3)cc(OC)c1O (centres undefined),·,-9.6,46.9*,-0.17,9.6,-1.3,34.2*
COc1ccc(-n2nnnc2SCC(=O)Nc2nc3c(s2)CCCC3)cc1,·,3.9,23.8*,-1.57,-3.9,-9.1,5.8
COc1ccc(Cl)cc1NC(=O)c1cccnc1,6.1,-8.1,3.4,0.68,8.1,-26.6,·
Cc1ccc(-c2nn(-c3ccccc3)cc2C=C2C(=O)CC(C)(C)CC2=O)cc1,·,-6.4,-3.5,-1.59,6.4,-11.5,·
COc1ccc(-c2nnc(Nc3nc4c(OC)cccc4s3)o2)cc1,-1.7,4.7,55.9*,-0.39,-4.7,20.9,26.7*
COc1ccc(Br)cc1CNc1ccc(O)cc1,-5.2,19.0,46.7*,0.25,-19.0,-2.6,0.7
